Data on 40 molecules can be found in PubChem BioAssay (EPA / NIEHS).

Values joined by “and” are separate entries in the source; they are usually repeats but may differ in a detail not shown here. Identical values can stand only once. Results filed as inconclusive are left out. Active and inactive are the calls of the source. The calls were made as follows: active = hit-call score of the fitted dose curve at least 0.9, where 1 is the maximum; inconclusive = response in the unintended direction; inactive = score below 0.9.

Cellular tumor antigen p53 (Homo sapiens), sequence (P04637 whole entry, looked up, the tested form may be a part): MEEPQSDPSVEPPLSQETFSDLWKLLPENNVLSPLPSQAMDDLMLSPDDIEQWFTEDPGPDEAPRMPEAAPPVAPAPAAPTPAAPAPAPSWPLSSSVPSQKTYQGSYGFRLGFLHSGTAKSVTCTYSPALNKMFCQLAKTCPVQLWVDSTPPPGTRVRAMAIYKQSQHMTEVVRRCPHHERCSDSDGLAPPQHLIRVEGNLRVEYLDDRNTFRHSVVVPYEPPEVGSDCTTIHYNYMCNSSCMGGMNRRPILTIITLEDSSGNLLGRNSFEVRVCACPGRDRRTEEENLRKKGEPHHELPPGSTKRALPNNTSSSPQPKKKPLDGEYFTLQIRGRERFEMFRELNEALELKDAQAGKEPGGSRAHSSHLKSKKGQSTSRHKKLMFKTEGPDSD

The test concerns the target Cellular tumor antigen p53 (Homo sapiens) (UniProt P04637). As to the kind of experiment: TOX21_p53_BLA_p3_ratio: Tox21 HCT-116 p53 Agonism Beta-lactamase Assay, Ratio, Phase 3 (AID 2283596). The text has this: TOX21_p53_BLA_p3 is a cell-based, single-readout assay that uses HCT116, a human intestinal cell line, […] in a 1536-well plate.TOX21_p53_BLA_p3_ratio is an assay readout measuring reporter gene via receptor activity and designed using inducible reporter (beta lactamase induction) detected with GAL4 b-lactamase reporter gene. The signal is derived from the ratio of cleaved (ch2) to uncleaved (ch1) reporter gene substrate used as the measure of target activity.Data from the assay component TOX21_p53_BLA_p3_ratio was analyzed into 1 assay endpoint. This assay endpoint, TOX21_p53_BLA_p3_ratio, was analyzed in the positive analysis fitting direction relative to DMSO as the negative control and baseline of activity. Using a type of inducible reporter, gain-of-signal activity can be used to understand changes in the reporter gene as they relate to the gene TP53. Furthermore, this assay endpoint can be referred to as a primary readout, because this assay has produced multiple assay endpoints where this ratio serves a reporter gene function to understand target activity. To generalize the intended target to other relatable targets, this assay endpoint is annotated to the DNA binding intended target family, where the subfamily is tumor suppressor.
Thawing Method: Place 14 mL of pre-warmed thaw medium into a 15 mL of conical tub. Remove the vial of cells to be thawed from liquid nitrogen and thaw rapidly by placing at 37C in a water bath with gentle agitation for 1-2 minutes. Decontaminate the vial by wiping with 70% ethanol before opening in a biological safety cabinet. Transfer the vial contents drop-wise into 14 mL of thaw medium in a sterile 15-mL conical tub. Centrifuge cells at 900 rpm for 4 minutes and resuspend in thaw medium. Transfer contents to the T75 tissue culture flask containing Thaw Medium and place flask in a humidified 37C/5% CO2 incubator. Switch to growth medium at first passage.Propagation Method: Aspirate medium, rinse once in DPBS, add 0.25% Trypsin/EDTA and swirl to coat the cell evenly. Add an equal volume of Growth Medium to inactivate Trypsin after 2-3 minutes incubation at 37C. Centrifuge cells at 900 rpm for 4 minutes and resuspend in growth medium. Cell should be passage or fed at least twice a week.Assay Protocol: Harvest cells from culture in growth medium and resuspend in assay medium. 2.2 Dispense 4000 cells/5 uL/well into 1536-well black/clear bottom plates using a Multidrop dispenser. After the cells were incubated at 37C for 5 hours, 23 nL of compounds dissolved in DMSO were transferred to the assay plate by a PinTool resulting in a 217-fold dilution. Incubate the plates for 16 hours at 37C, 5% CO2. Add 1 uL of 6X LiveBLAzer FRET B/G (CCF4-AM) Substrate Mixture to each well using a BioRAPTR dispenser and incubate the plates at room temperature for 2 hours. Measure fluorescence intensity at 460 and 530 nm emission and 405 nm excitation by an Envision detector. Data is expressed as the ratio of 460nm/530nm emissions. Add 4 uL of Cell-titer Glo to each well using BioRAPTR and incubate the plates at room temperature for 2 hours. Measure fluorescence intensity by a VewLux plate reader.
`CCn1c2ccccc2c2cc([N+](=O)[O-])ccc21`: the result was inactive. Still for that read-out and setting: as for `Cc1oc(C)c(C(=O)Nc2ccccc2)c1C`, the entry is “inactive”; as for `CCOC(=O)[C@@H](N)CS`, “inactive”.

Regarding `OC(CN1CCC(Cc2ccc(F)cc2)CC1)c1ccc(Cl)cc1` (stereo not given), the result was inactive. On the same count and under the same terms, as for `NC(CS)C(=O)O` (stereo not given), the entry is “inactive”; as for `O=C(O)c1ccc(S(=O)(=O)N(Cl)Cl)cc1`, “inactive”.

For `CC(C)(C)c1cc(CO)cc(C(C)(C)C)c1O`, the outcome was inactive. Same read-out and setting: as for `CN1[C@@H](CC(=O)c2ccccc2)CCC[C@H]1C[C@H](O)c1ccccc1`, the entry is “inactive”.

For `CC(C)(C)OC(=O)c1cccc(N)c1`, the outcome was inactive. On the same count and under the same terms, the result for `N.N.O=C([O-])C1(C(=O)[O-])CCC1.[Pt+4]` reads “inactive”; that for `Cc1cc(C)cc(N)c1`, “inactive”; that for `O=C1Nc2ccc(Cl)cc2[C@@](C#CC2CC2)(C(F)(F)F)O1`, “inactive”. Same read-out and setting: the result for `CCOC(=O)CC(=O)OCC` reads “inactive”; that for `CN(C)CCC(c1ccccc1)c1ccccn1` (stereo not given), “inactive”; that for `CCOC(=O)COc1ccc2c(=O)cc(-c3ccccc3)oc2c1`, “inactive”. As to `CN(C)c1ccc(C2(c3ccc(N(C)C)cc3)OC(=O)c3cc(N(C)C)ccc32)cc1`, the half-maximal activity concentration (AC50) was 13.5 µM (active).

Regarding `CCC(=O)O[C@]1(C(=O)CCl)[C@@H](C)C[C@H]2[C@@H]3C[C@H](F)C4=CC(=O)C=C[C@]4(C)[C@@]3(F)[C@@H](O)C[C@@]21C`, the result was inactive. On the same count and under the same terms, as for `Cn1c(=O)c2c(ncn2CC(O)CO)n(C)c1=O` (stereo not given), the entry is “inactive”; as for `CCn1cc(C(=O)O)c(=O)c2cc(F)c(N3CCN(C)CC3)cc21`, “inactive”.

On to `O=C(O)c1cc(Cl)cc(Cl)c1O`, for which the outcome was inactive. Same read-out and setting: the result for `O=C1C(O)=C(O)C(=O)C(O)=C1O` reads “inactive”; that for `CC(C(=O)O)c1ccc(N2Cc3ccccc3C2=O)cc1` (stereo not given), “inactive”. With `CC(=O)Oc1ccccc1C(=O)Nc1ncc([N+](=O)[O-])s1`, the AC50 was 1.19 µM (active) and 15.5 µM (active).

In the case of `C=C1C[C@@]23CC[C@H]4[C@@](C)(CCC[C@@]4(C)C(=O)O[C@@H]4O[C@H](CO)[C@@H](O)[C@H](O)[C@H]4O)[C@@H]2CC[C@]1(O[C@@H]1O[C@H](CO)[C@@H](O)[C@H](O[C@@H]2O[C@H](CO)[C@@H](O)[C@H](O)[C@H]2O)[C@H]1O[C@@H]1O[C@H](CO)[C@@H](O)[C@H](O)[C@H]1O)C3`, the outcome was inactive. Same read-out and setting: as for `CC(C)(C)C(=O)CC(=O)C(C)(C)C`, the entry is “inactive”; as for `Nc1cc(Cl)c([N+](=O)[O-])cc1O`, “inactive”. In the case of `CCCCc1oc2ccc(NS(C)(=O)=O)cc2c1C(=O)c1ccc(OCCCN(CCCC)CCCC)cc1`, the half-maximal activity concentration (AC50) is 43.7 µM (active). For `O=C(c1ccccc1)c1cc(Cl)ccc1O`, the result was inactive.

In the case of `CC(=O)c1sc(C)nc1C`, the outcome was inactive.

For the molecule `OCCc1ccccn1`, the result was inactive.

On to `CCCOC(C(=O)OC1CCN(C)CC1)(c1ccccc1)c1ccccc1`, for which the outcome was inactive.

Turning to `[O-][N+](=Nc1ccccc1)c1ccccc1`, the outcome was inactive. Take `Nc1nccs1`: the result was inactive.

With `NS(=O)(=O)c1ccccc1OC(F)(F)F`, the outcome was inactive. Still for that read-out and setting: as for `CC(=O)Nc1ccc(S(=O)(=O)Nc2ccc([N+](=O)[O-])cc2)cc1`, the entry is “inactive”.

In the case of `O=S(=O)(O)c1cccc2ccccc12`, the result was inactive. Still for that read-out and setting: the result for `CC(=O)Nc1ccc(C(=O)O)cc1` reads “inactive”; that for `O=C1C(c2[nH]c3ccccc3c2O)=Nc2ccccc21`, “inactive”.

Regarding `CCc1c2c(nc3ccc(OC(=O)N4CCC(N5CCCCC5)CC4)cc13)-c1cc3c(c(=O)n1C2)COC(=O)[C@]3(O)CC`, the AC50 is 5.37 µM (active). The same measure, in the same setting: the result for `CCCCCCCC[P+](CCCCCCCC)(CCCCCCCC)CCCCCCCC` reads 13.4 µM (active).
